From PubChem BioAssay (NCATS)
Inconclusive results are not listed. Calls of active or inactive are those of the source. Calls come from the whole dose curve; as a rule, active = well fitted cell-killing curve with a large enough effect; inconclusive = small, poorly fitted or top-dose-only effect, or effect the other way; inactive = flat fitted curve, though single readings scatter.

Legend:
Test in all cases: Primary qHTS to identify gynecologic anti-cancer compounds using libraries of approved drugs and bioactive compounds (AID 1345084); note: nearly all actives have a fitted effect of over 55% in size
[1] = tested on: C33A; conditions: Gynecologic cancer cell panel viability, ATPlite luminescence, 48 h; series mostly up to 57.5 µM
Method in brief: (§1)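 Cell viability after 48 h drug treatment, ATPlite luminescence readout; five doses.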

[2] = tested on: CAOV3; conditions: Gynecologic cancer cell panel viability, ATPlite luminescence, 48 h; series mostly up to 57.5 µM
Method in brief: as §1

[3] = tested on: CASKI; conditions: Gynecologic cancer cell panel viability, ATPlite luminescence, 48 h; series mostly up to 57.5 µM
Method in brief: as §1

[4] = tested on: Es-2; conditions: Gynecologic cancer cell panel viability, ATPlite luminescence, 48 h; series mostly up to 57.5 µM
Method in brief: as §1

[5] = tested on: HeLa; conditions: Gynecologic cancer cell panel viability, ATPlite luminescence, 48 h; series mostly up to 57.5 µM
Method in brief: as §1

[6] = tested on: Hek293T; conditions: Gynecologic cancer cell panel viability, ATPlite luminescence, 48 h, control line for the selectivity index; series mostly up to 57.5 µM
Method in brief: as §1

[7] = tested on: JEG-3; conditions: Gynecologic cancer cell panel viability, ATPlite luminescence, 48 h; series mostly up to 57.5 µM
Method in brief: as §1

[8] = tested on: OV90; conditions: Gynecologic cancer cell panel viability, ATPlite luminescence, 48 h; series mostly up to 57.5 µM
Method in brief: as §1

[9] = tested on: PA-1; conditions: Gynecologic cancer cell panel viability, ATPlite luminescence, 48 h; series mostly up to 57.5 µM
Method in brief: as §1

[10] = tested on: SKOV3; conditions: Gynecologic cancer cell panel viability, ATPlite luminescence, 48 h; series mostly up to 57.5 µM
Method in brief: as §1

[11] = tested on: Tov-21-G; conditions: Gynecologic cancer cell panel viability, ATPlite luminescence, 48 h; series mostly up to 57.5 µM
Method in brief: as §1

[12] = tested on: Tov112D; conditions: Gynecologic cancer cell panel viability, ATPlite luminescence, 48 h; series mostly up to 57.5 µM
Method in brief: as §1

Measured: Potency

COC(=O)c1ccc(OC(CO)C(O)c2ccc(O)c(OC)c2)c(OC)c1 (stereo not given)
inactive: all assays above

CCOc1ccc(S(=O)(=O)n2c(C)nc3ccccc32)cc1
inactive: all assays above

O=C(OCC1=CC(O)C2C=CO[C@@H](O[C@@H]3O[C@H](CO)[C@@H](O)[C@H](O)[C@H]3O)C12)c1ccccc1 (stereo not given in full)
inactive: all assays above

CCc1c(-c2ccccc2)c(-c2ccccc2)nn1-c1ccccc1-c1cccc(OCC(=O)O)c1
inactive: all assays above

CC1CCC2(OC1)OC1CC3C4CC=C5CC(O)CC(O[C@@H]6OC[C@@H](O)[C@H](O)[C@H]6O)C5(C)C4CCC3(C)C1(O)C2C (stereo not given in full)
inactive: all assays above

O=C(O)Cc1cn(C2OCC(O)C(O)C2O[C@@H]2O[C@H](CO)[C@@H](O)[C@H](O)[C@H]2O)c2ccccc12 (stereo not given in full)
inactive: all assays above

CC(=O)N[C@@H](C(=O)O[C@H]1CCC(C)(C)[C@@H]2CCC3=C(COC3=O)[C@@]12C)C(C)C
inactive: all assays above

CCC[C@@H]1O[C@@H]2C[C@H]3[C@@H]4CCC5=CC(=O)C=C[C@]5(C)[C@H]4[C@@H](O)C[C@]3(C)[C@]2(C(=O)CO)O1
inactive: all assays above

COC(=O)C1=COC(O[C@@H]2O[C@H](CO)[C@@H](O)[C@H](O)[C@H]2O)[C@H]2[C@@H]1[C@H](OC(=O)CCc1ccc(O)cc1)C[C@]2(C)O (stereo not given in full)
inactive: all assays above

CC1=CC2/C=C(\C)CC[C@@H](O)[C@@H](O)[C@@H]3O[C@@H]3C(=O)[C@]23C(=O)N[C@@H](CC(C)C)[C@@H]3[C@@H]1C (stereo not given in full)
inactive: all assays above

OC[C@H]1O[C@@H](OC(CCCCc2ccc(O)cc2)CCc2ccc(O)cc2)[C@H](O)[C@@H](O)[C@@H]1O (stereo not given in full)
inactive: all assays above

CC(C)C1=CC2C(CC[C@]2(C)O)[C@](C)(O)CC1 (stereo not given in full)
inactive: all assays above

CC(c1ncncc1F)C(O)(Cn1cncn1)c1ccc(F)cc1F (stereo not given)
inactive: all assays above

COc1ccc(/C=C/C(=O)O[C@H]2[C@H](O[C@H]3[C@@H]4C=CO[C@@H](O[C@@H]5O[C@H](CO)[C@@H](O)[C@H](O)[C@H]5O)[C@@H]4[C@@]4(CO)O[C@@H]34)O[C@@H](C)[C@H](O)[C@H]2OC(C)=O)cc1
inactive: all assays above

C=CC[C@]12C[C@@H](OC)C(=O)C(OC)=C1O[C@@H](c1cc(OC)c3c(c1)OCO3)[C@@H]2C
inactive: all assays above
